# Assays:
# Test in all cases: DAPPL (digital affinity profiling via proximity ligation, sequencing); 10 mM Tris-HCl pH 7.5, 50 mM NaCl, 1 mM DTT, 4% glycerol, room temperature, 30 min; GST-TFs on glutathione beads, 16-mer random dsDNA library, 0.1% formaldehyde crosslink after washing; high values mean tight binding
# Settings in all cases: protein: recombinant; tags: N-terminal GST; dsDNA, one strand shown
# FLI1 = molecular target: T1, FLI1 (Homo sapiens, UniProt Q01543 1-452)
# T1 sequence: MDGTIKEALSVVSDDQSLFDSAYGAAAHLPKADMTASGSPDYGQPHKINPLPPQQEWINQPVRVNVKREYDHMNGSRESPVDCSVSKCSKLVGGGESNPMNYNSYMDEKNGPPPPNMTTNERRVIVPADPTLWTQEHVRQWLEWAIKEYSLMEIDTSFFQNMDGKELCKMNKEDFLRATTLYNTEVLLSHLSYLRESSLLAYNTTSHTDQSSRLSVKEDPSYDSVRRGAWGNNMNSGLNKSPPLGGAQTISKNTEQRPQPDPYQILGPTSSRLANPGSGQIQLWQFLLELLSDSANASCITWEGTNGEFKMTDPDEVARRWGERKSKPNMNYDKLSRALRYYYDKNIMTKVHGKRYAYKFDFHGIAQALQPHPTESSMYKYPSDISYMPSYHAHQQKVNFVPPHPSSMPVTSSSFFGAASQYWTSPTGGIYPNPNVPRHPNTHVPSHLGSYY
# Outline: (§1)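 Human transcription factors fused to GST were expressed in yeast, captured on glutathione beads, given DNA barcodes and pooled with a GST-only negative control. Pools were incubated with 200 nmole of a 16-mer random double-stranded DNA library in Tris/NaCl/DTT/glycerol buffer at room temperature for 30 min. They were then washed, crosslinked with 0.1% formaldehyde, proximity-ligated (BsaI/T4 ligase, 1 h, 37 °C), PCR-amplified and sequenced on an Illumina NextSeq500. Binding signal is each 6-mer's read frequency for a factor divided by its frequency for the GST control.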
# ELK1 = molecular target: T2, ELK1 (Homo sapiens, UniProt P19419 1-428)
# T2 sequence: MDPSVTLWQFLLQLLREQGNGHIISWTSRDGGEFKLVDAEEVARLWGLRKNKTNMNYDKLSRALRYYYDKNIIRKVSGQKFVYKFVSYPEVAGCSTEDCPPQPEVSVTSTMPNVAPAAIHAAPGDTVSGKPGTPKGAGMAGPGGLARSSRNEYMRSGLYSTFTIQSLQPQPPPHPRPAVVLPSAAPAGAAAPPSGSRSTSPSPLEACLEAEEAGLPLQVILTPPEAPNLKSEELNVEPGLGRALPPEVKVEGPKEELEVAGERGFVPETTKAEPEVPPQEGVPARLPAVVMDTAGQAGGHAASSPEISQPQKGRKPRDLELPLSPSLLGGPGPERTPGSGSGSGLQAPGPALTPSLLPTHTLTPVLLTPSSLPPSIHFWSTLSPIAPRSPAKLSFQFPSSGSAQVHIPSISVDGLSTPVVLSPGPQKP
# Outline: as §1
# GABPA = molecular target: T3, GABPA (Homo sapiens, UniProt Q06546 1-454)
# T3 sequence: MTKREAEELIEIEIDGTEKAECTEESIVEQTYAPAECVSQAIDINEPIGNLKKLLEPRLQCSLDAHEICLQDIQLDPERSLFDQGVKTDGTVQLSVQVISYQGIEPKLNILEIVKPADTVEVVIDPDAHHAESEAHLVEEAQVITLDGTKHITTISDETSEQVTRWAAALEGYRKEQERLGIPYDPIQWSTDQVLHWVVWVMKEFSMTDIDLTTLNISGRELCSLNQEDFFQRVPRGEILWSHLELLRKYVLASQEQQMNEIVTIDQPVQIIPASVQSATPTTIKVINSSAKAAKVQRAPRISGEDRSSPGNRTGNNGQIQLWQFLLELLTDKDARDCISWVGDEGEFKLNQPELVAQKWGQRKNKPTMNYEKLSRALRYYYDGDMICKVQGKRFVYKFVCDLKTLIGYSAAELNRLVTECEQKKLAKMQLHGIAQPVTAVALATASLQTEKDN
# Outline: as §1
# ERG = molecular target: T4, ERG (Homo sapiens, UniProt P11308 1-479)
# T4 sequence: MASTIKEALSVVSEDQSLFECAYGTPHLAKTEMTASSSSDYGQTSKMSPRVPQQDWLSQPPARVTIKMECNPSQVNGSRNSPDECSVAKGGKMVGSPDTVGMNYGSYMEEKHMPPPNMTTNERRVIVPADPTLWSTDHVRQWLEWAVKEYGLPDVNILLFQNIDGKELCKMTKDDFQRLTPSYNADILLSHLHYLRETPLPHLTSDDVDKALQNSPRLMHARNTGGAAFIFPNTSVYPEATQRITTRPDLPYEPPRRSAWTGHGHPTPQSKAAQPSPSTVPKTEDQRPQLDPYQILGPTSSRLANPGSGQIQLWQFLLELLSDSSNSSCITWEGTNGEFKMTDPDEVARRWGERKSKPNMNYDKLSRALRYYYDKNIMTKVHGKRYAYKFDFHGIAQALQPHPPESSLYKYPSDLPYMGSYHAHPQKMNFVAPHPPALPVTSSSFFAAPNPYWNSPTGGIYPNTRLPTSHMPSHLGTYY
# Outline: as §1
# ELF1 = ELF1 (Homo sapiens, UniProt P32519 1-619)
# Sequence of ELF1 (P32519 whole entry): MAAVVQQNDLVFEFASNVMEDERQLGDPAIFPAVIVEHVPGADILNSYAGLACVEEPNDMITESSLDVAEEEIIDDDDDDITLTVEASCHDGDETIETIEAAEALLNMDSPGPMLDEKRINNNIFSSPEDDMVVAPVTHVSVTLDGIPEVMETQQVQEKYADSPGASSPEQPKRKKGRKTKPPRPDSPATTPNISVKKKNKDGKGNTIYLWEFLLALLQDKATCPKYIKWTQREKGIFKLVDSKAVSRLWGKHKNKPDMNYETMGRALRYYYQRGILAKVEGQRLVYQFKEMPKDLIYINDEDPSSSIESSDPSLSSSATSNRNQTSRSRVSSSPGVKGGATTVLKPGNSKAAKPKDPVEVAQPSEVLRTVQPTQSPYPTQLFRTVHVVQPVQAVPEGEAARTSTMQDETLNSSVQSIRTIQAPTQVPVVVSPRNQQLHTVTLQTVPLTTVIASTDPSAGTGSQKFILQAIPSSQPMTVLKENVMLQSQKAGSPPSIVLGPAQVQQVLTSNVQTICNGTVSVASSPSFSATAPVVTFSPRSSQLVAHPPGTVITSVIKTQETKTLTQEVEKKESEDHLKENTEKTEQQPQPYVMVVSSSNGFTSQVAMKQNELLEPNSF
# Outline: as §1
# EHF = molecular target: T5, EHF (Homo sapiens, UniProt Q9NZC4 1-300)
# T5 sequence: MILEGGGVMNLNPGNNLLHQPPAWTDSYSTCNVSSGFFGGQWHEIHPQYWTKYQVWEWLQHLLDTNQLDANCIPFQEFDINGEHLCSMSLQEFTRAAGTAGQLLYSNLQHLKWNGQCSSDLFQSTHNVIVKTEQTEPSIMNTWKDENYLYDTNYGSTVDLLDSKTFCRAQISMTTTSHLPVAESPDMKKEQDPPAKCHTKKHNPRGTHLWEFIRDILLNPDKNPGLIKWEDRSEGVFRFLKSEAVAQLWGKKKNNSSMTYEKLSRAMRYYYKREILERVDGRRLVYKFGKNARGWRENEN
# Outline: as §1
# SPI1 = SPI1 (Homo sapiens, UniProt P17947 1-270)
# Outline: as §1
# SPIB = SPIB (Homo sapiens, UniProt Q01892 1-262)
# Sequence of SPIB (Q01892 whole entry): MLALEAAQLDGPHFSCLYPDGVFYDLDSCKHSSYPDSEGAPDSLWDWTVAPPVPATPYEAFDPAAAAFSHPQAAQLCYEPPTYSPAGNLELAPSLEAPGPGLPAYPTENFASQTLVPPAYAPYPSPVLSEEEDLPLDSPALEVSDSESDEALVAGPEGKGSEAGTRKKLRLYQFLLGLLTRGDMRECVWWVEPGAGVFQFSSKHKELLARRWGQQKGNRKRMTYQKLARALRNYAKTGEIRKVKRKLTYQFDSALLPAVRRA
# Outline: as §1
# ELK3 = molecular target: T6, ELK3 (Homo sapiens, UniProt P41970 1-407)
# T6 sequence: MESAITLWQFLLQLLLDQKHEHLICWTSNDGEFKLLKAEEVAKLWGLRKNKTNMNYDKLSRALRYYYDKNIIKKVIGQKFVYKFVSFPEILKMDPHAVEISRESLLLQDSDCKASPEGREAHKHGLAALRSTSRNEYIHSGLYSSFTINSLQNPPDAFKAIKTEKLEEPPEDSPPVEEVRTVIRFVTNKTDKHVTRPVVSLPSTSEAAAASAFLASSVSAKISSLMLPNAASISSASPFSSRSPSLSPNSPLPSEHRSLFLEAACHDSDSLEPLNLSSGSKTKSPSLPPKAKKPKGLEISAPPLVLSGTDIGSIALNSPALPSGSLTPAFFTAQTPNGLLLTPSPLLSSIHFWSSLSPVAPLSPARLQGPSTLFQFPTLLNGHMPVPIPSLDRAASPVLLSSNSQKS
# Outline: as §1
sequence,measurement,setting,value
CCTGCT,binding signal,FLI1,"1.46 fold enrichment (6-mer frequency, TF over GST control)"
same,binding signal,ELK1,"1.72 fold enrichment (6-mer frequency, TF over GST control)"
same,binding signal,GABPA,"1.46 fold enrichment (6-mer frequency, TF over GST control)"
same,binding signal,ERG,"1.65 fold enrichment (6-mer frequency, TF over GST control)"
same,binding signal,ELF1,"1.61 fold enrichment (6-mer frequency, TF over GST control)"
same,binding signal,EHF,"1.61 fold enrichment (6-mer frequency, TF over GST control)"
same,binding signal,SPI1,"1.78 fold enrichment (6-mer frequency, TF over GST control)"
same,binding signal,SPIB,"1.59 fold enrichment (6-mer frequency, TF over GST control)"
same,binding signal,ELK3,"1.61 fold enrichment (6-mer frequency, TF over GST control)"
